# Assay results reported in PubChem BioAssay (Tox21).
# Records with an inconclusive call do not appear. A call without a number means that no potency is given here. The source made the active and inactive calls. Calls come from the whole dose curve; as a rule, active = well fitted curve in the direction sought with a large enough effect in the repeat runs; inconclusive = weak or mixed curves; inactive = no such curve, though single readings can be large; an effect the other way counts as inactive or inconclusive.
# How the values were obtained:
# [1] = A CellTox Green Cytotoxicity Assay to monitor cytotoxicity in HEK293 cells - 24 hour (AID 1224875); note: nearly all actives have a fitted effect of over 45% in size; note: potency is the fitted concentration of half-maximal effect
# Outline: (§1)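 Read-out: fluorescence of a cell-impermeant cyanine dye staining DNA of dead cells, proportional to cytotoxicity. HEK293, 600 cells/well with reagent, compound (23 nL DMSO) added after 5 h; reads at 0, 8, 16, 24, 32, 40 h.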
# [2] = A CellTox Green Cytotoxicity Assay to monitor cytotoxicity in HepG2 cells - 16 hour (AID 1224876); note: nearly all actives have a fitted effect of over 45% in size
# Outline: (§2)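 HepG2, 600 cells/well premixed w/ CellTox Green; 5 h settle, 37 C/5% CO2; pintool cpd add (DMSO); 37 C, 40 h; fluorescence read at 0, 8, 16, 24, 32, 40 h.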
# [3] = qHTS RealTime-Glo MT Cell Viability Assay in HepG2 cells - 32 hour (AID 1224877); note: nearly all actives have a fitted effect of over 55% in size
# Outline: (§3)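 HepG2 cells (600/well) were dispensed with RealTime-Glo reagents, incubated 5 h at 37 °C, then treated with compounds in DMSO for up to 40 h. Nonlytic NanoLuc luminescence reflecting viable cells was read at each stated time point.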
# [4] = A CellTox Green Cytotoxicity Assay to monitor cytotoxicity in HepG2 cells - 24 hour (AID 1224878); note: nearly all actives have a fitted effect of over 45% in size
# Outline: as §2
# [5] = A CellTox Green Cytotoxicity Assay to monitor cytotoxicity in HepG2 cells - 40 hour (AID 1224879); note: nearly all actives have a fitted effect of over 40% in size; note: potency is the fitted concentration of half-maximal effect
# Outline: as §2
# [6] = qHTS RealTime-Glo MT Cell Viability Assay in HEK293 cells - 0 hour (AID 1224880); note: top concentration of the series differs between compounds; nearly all actives have a fitted effect of over 45% in size
# Outline: (§4)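 Luminescence readout at each listed time point; HEK293, 600 cells/well, RealTime-Glo MT reagent added with cells; compounds pinned (23 nL in DMSO) after 5 h at 37 C; continuous culture at 37 C.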
# [7] = A CellTox Green Cytotoxicity Assay to monitor cytotoxicity in HEK293 cells - 32 hour (AID 1224881); note: nearly all actives have a fitted effect of over 40% in size; note: potency is the fitted concentration of half-maximal effect
# Outline: as §1
# [8] = A CellTox Green Cytotoxicity Assay to monitor cytotoxicity in HepG2 cells - 0 hour (AID 1224882); note: nearly all actives have a fitted effect of over 35% in size
# Outline: as §2
# [9] = A CellTox Green Cytotoxicity Assay to monitor cytotoxicity in HepG2 cells - 32 hour (AID 1224883); note: nearly all actives have a fitted effect of over 50% in size
# Outline: as §2
# [10] = A CellTox Green Cytotoxicity Assay to monitor cytotoxicity in HEK293 cells - 8 hour (AID 1224884); note: nearly all actives have a fitted effect of over 35% in size
# Outline: as §1
# [11] = qHTS RealTime-Glo MT Cell Viability Assay in HepG2 cells - 16 hour (AID 1224885); note: nearly all actives have a fitted effect of over 50% in size
# Outline: as §3
# [12] = qHTS RealTime-Glo MT Cell Viability Assay in HEK293 cells - 8 hour (AID 1224887); note: top concentration of the series differs between compounds; nearly all actives have a fitted effect of over 50% in size
# Outline: as §4
# [13] = A CellTox Green Cytotoxicity Assay to monitor cytotoxicity in HEK293 cells - 16 hour (AID 1224888); note: nearly all actives have a fitted effect of over 35% in size
# Outline: as §1
# [14] = qHTS RealTime-Glo MT Cell Viability Assay in HepG2 cells - 0 hour (AID 1224889); note: nearly all actives have a fitted effect of over 50% in size
# Outline: as §3
# [15] = A CellTox Green Cytotoxicity Assay to monitor cytotoxicity in HepG2 cells - 8 hour (AID 1224890); note: nearly all actives have a fitted effect of over 45% in size
# Outline: as §2
# [16] = qHTS assay to identify small molecule antagonists of the estrogen receptor alpha (ER-alpha) signaling pathway using the BG1 cell line in the presence of 0.1 nM 17-beta-estradiol - cell viability counter screen (AID 1259241); note: nearly all actives have a fitted effect of over 40% in size; note: potency is the fitted concentration of half-maximal effect
# Outline: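 Cells were plated and left 24 hr, compounds in DMSO were pinned in, 17beta-estradiol was added to 0.1 nM final, and after 22 hr CellTiter-Fluor reagent was added for 30 min before fluorescence was read.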
# [17] = biological target: Estrogen receptor (Homo sapiens) (UniProt P03372); assay: qHTS assay to identify small molecule antagonists of the estrogen receptor alpha (ER-alpha) signaling pathway using the BG1 cell line in the presence of 0.1 nM 17-beta-estradiol (AID 1259244); note: nearly all actives have a fitted effect of over 50% in size; note: potency is the fitted concentration of half-maximal effect
# Chain of Estrogen receptor (Homo sapiens) (P03372 whole entry, looked up): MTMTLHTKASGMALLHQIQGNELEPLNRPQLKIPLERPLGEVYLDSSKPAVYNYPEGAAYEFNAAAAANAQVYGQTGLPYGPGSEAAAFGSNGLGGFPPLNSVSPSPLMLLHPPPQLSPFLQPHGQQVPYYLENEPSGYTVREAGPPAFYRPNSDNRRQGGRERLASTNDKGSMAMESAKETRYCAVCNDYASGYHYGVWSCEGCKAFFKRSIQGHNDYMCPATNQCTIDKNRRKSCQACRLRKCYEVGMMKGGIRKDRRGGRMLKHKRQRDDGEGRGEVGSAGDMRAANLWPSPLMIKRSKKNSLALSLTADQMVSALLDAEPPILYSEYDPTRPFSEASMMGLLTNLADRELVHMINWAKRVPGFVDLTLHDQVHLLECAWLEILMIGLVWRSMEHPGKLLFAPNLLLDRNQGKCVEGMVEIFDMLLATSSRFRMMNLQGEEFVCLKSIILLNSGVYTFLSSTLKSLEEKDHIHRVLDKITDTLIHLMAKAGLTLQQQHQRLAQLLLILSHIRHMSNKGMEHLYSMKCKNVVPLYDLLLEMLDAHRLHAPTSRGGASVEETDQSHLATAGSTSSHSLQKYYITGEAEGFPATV
# Outline: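 Luminescence after ONE-Glo (30 min, room temperature) measured ERE-luciferase activity in VM7Luc4E2 cells treated 22 h with compound and 0.1 nM final 17beta-estradiol as stimulator.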
# [18] = qHTS RealTime-Glo MT Cell Viability Assay in HEK293 cells - 24 hour (AID 1224886)
# Outline: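 HEK293 cells seeded with NanoLuc/prosubstrate reagent, rested 5 h at 37 C, then dosed and kept at 37 C up to 40 h. Nonlytic real-time luminescence from viable cells read at 0, 8, 16, 24, 32 and 40 h.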
# [19] = qHTS assay to identify small molecule antagonists of the androgen receptor (AR) signaling pathway using the MDA cell line in the presence of 0.5 nM R1881 - cell viability counter screen (AID 1259242); note: nearly all actives have a fitted effect of over 45% in size
# Outline: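 Live-cell protease fluorescence, CellTiter-Fluor, 30 min at 37C. Cells: MDA-kb2, 3,000/well, preincubated 5 hr. Compounds plus 0.5 nM R1881 final, 16 hr, 37C, 0% CO2.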
# [20] = biological target: Androgen receptor (Homo sapiens) (UniProt P10275); assay: qHTS assay to identify small molecule antagonists of the androgen receptor (AR) signaling pathway using the MDA cell line in the presence of 0.5 nM R1881 (AID 1259243); note: nearly all actives have a fitted effect of over 50% in size; note: potency is the fitted concentration of half-maximal effect
# Chain of Androgen receptor (Homo sapiens) (P10275 whole entry, looked up): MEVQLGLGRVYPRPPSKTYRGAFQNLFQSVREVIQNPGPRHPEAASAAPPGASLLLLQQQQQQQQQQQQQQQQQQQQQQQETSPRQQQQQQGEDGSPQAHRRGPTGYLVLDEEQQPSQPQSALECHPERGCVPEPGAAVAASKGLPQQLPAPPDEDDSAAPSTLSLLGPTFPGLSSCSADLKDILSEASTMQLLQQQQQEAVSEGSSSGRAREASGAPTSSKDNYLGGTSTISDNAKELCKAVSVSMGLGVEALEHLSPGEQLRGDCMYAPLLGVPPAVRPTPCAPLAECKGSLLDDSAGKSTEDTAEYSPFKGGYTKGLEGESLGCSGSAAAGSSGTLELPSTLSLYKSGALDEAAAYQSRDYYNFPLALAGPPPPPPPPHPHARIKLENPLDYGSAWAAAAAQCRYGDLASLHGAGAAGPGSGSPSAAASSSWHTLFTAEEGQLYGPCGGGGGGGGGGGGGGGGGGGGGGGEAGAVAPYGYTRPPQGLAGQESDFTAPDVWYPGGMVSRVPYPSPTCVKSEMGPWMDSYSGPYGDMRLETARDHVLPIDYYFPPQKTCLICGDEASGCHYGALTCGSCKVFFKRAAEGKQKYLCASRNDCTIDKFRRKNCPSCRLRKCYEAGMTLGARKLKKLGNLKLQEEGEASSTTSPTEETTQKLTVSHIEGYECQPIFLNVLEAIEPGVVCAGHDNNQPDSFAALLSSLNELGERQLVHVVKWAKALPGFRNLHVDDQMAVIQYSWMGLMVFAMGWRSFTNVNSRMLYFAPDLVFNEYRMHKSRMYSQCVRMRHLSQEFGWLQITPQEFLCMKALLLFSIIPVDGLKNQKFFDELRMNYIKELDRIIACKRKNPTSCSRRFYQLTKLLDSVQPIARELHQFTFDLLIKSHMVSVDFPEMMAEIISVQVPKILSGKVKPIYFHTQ
# Outline: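 MDA-kb2, MMTV-luc (AR/GR elements); 3,000 cells/well; cpd + 0.5 nM R1881 final; 16 hr 37C, 0% CO2; ONE-Glo 30 min RT; luminescence.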
Structure (SMILES),Potency [1],Potency [2],Potency [3],Potency [4],Potency [5],Potency [6],Potency [7],Potency [8],Potency [9],Potency [10],Potency [11],Potency [12],Potency [13],Potency [14],Potency [15],Potency [16],Potency [17],Potency [18],Potency [19],Potency [20]
Oc1cccc2c(O)cccc12,inactive,inactive,inactive,inactive,inactive,inactive,inactive,inactive,inactive,inactive,inactive,inactive,inactive,inactive,inactive,68.6 µM (active),54.5 µM (active),–,–,–
CC1(C)[C@H](C(=O)OCc2cccc(Oc3ccccc3)c2)[C@@H]1C=C(Cl)Cl,inactive,inactive,inactive,inactive,inactive,inactive,inactive,inactive,inactive,inactive,inactive,inactive,inactive,inactive,inactive,–,inactive,inactive,inactive,inactive
CCC1(C)C(=O)N(Cl)C(=O)N1Cl (stereo not drawn),inactive,inactive,inactive,inactive,inactive,inactive,inactive,inactive,inactive,inactive,inactive,inactive,inactive,inactive,inactive,–,inactive,inactive,inactive,inactive
[Cl][Dy]([Cl])[Cl],inactive,inactive,inactive,inactive,inactive,inactive,inactive,inactive,inactive,–,inactive,inactive,inactive,inactive,inactive,inactive,inactive,inactive,inactive,–
CC1(C)[C@H]2CC[C@]1(C)C(=O)C2,inactive,inactive,inactive,inactive,inactive,inactive,inactive,inactive,inactive,inactive,inactive,inactive,inactive,inactive,inactive,inactive,inactive,inactive,–,–
CCOC(=O)[C@H](C)O,inactive,inactive,inactive,inactive,inactive,inactive,inactive,inactive,inactive,inactive,inactive,inactive,inactive,inactive,inactive,–,inactive,inactive,inactive,–
Cc1cc(C)c(O)c(C(C)(C)C)c1,24.5 µM (active),inactive,inactive,inactive,inactive,inactive,27.5 µM (active),inactive,inactive,inactive,inactive,inactive,–,inactive,inactive,–,inactive,inactive,–,inactive
O[Si](c1ccccc1)(c1ccccc1)c1ccccc1,inactive,inactive,inactive,inactive,inactive,inactive,inactive,inactive,inactive,inactive,inactive,–,inactive,inactive,inactive,–,inactive,–,inactive,30.6 µM (active)
Nc1c(Br)cc([N+](=O)[O-])cc1Br,inactive,inactive,inactive,inactive,inactive,inactive,inactive,inactive,inactive,inactive,inactive,inactive,inactive,inactive,inactive,inactive,inactive,inactive,–,–
c1ccc2occc2c1,inactive,inactive,inactive,inactive,inactive,inactive,inactive,inactive,inactive,inactive,inactive,–,–,inactive,inactive,inactive,68.6 µM (active),inactive,inactive,–
Nc1ccc2c(S(=O)(=O)O)cccc2c1S(=O)(=O)O,inactive,inactive,inactive,inactive,inactive,inactive,inactive,–,inactive,inactive,inactive,inactive,inactive,inactive,inactive,inactive,–,inactive,inactive,inactive
CSc1nnc(C(C)(C)C)c(=O)[nH]1,inactive,inactive,inactive,inactive,inactive,inactive,inactive,inactive,inactive,inactive,inactive,inactive,inactive,inactive,inactive,–,inactive,inactive,–,inactive
CC(C)c1ccc2sc3ccccc3c(=O)c2c1,inactive,inactive,inactive,inactive,19.5 µM (active),inactive,inactive,inactive,inactive,inactive,inactive,–,inactive,inactive,inactive,–,inactive,–,inactive,–
Cn1c(=O)[nH]c2ncn(C)c2c1=O,inactive,inactive,inactive,inactive,inactive,inactive,inactive,inactive,inactive,inactive,inactive,inactive,inactive,inactive,inactive,–,inactive,inactive,–,inactive
